From PubChem
NADH enzymes = inhibition of NAD/NADH coupling enzymes, library profiling; coupled PK/LDH NADH assays, four targets; IC50, µM (doses to about 10 µM), for inactives: at the highest dose inhibition; 65,000 tested, 0.02% active;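 active = single-dose screening hits from any of four coupled enzyme assays that gave an IC50 when retested across doses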;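 also: the DPM-DC format reads NADH fluorescence rather than 340 nm absorbance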
PMK inhibit = S. pneumoniae PMK inhibition; purified PMK, PK/LDH-coupled NADH absorbance 340 nm; inhibition, % at 10 µM; 65,000 tested, 0.49% active;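 active = top-ranked compounds by inhibition in the single 10 µM screen, taking a fixed number of the strongest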;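 also: 0% = full reaction with DMSO carrier and 100% = background rate without enzyme reaction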
A340 absorber = compound absorbs light at 340 nm | compound absorbance at 340 nm, fold over control | fold change at 10 µM | 65,000 tested, under 10 active | AID 708;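 active = at 10 µM dose, initial 340 nm absorbance at least 2 fold that of control wells; inactive = change under 2 fold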;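 also: initial absorbance extrapolated from kinetic A340 decline of NADH oxidation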
Spn DPM-DC inh = S. pneumoniae DPM-DC inhibition; purified DPM-DC, PK/LDH coupled NADH fluorescence; calls only at 10 µM; 65,000 tested, 0.49% active; AID 556;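 active = the 320 compounds with the highest percent inhibition in the single-dose primary screen, excluding strongly autofluorescent ones, cut at about 32% in these data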;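 also: kinetic rate of NADH fluorescence loss reporting ADP formed by the decarboxylase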
Fluor 339 460 = intrinsic fluorescence of library compounds, ex339/em460 – biochemical, MLSMR library, data from DPM-DC assay, artefact control, profiling panel | fluorescence fold increase at 10 µM | compound autofluorescence, ex339/em460 nm, NADH buffer; stronger effect = higher value; 1 = no-compound wells, NADH background | 65,000 tested, 5.5% active;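 active = at 10 µM, mean starting fluorescence two-fold or more over control wells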;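 also: signal is the first read of a kinetic run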
MK inhibit = blocks S. pneumoniae mevalonate kinase. purified MK, PK/LDH-coupled NADH absorbance 340 nm. inhibition, % at 10 µM. 65,000 tested, 0.48% active. AID 555;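 active = ranked among the strongest by inhibition in the single 10 µM screen, a fixed top-ranked set picked for dose follow-up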
Numbers without * were called inactive; i = inactive; · = not tested or not shown. An excerpt weighted towards active compounds, which were near 6.3% of everything screened.

SMILES | NADH enzymes | PMK inhibit | A340 absorber | Spn DPM-DC inh | Fluor 339 460 | MK inhibit
COc1cc2cc(CN(Cc3nnnn3Cc3ccccc3)CC3CCCO3)c(=O)[nH]c2cc1OC (configuration not stated) | 18.0% | 15.0 | 1.08 | i | 3.26* | 13.0
O=C(O)CCc1nn2cc(-c3ccccc3)nc2[nH]c1=O | 4.0% | 4.0 | 1.07 | · | 2.35* | 3.0
CN(C(=O)c1cc2nc(-c3ccco3)cc(C(F)(F)F)n2n1)C1CCCCC1 | 5.0% | 4.0 | 1.1 | · | 2.18* | 6.0
COC(=O)C1=C(C)NC2=C(C(=O)CC(C)(C)C2)C1c1cccc(C)n1 (configuration not stated) | 0.0% | 0.0 | 1.13 | · | 3.68* | 0.0
CCOC(=O)CSC1=C(C#N)C(C)C2=C(CCCC2=O)N1 (configuration not stated) | 4.0% | 6.0 | 1.05 | i | 1.23 | 7.0
COc1ccc(-c2cc(C(F)(F)F)nc(SCC(=O)NCc3ccco3)n2)cc1OC | 4.0% | 12.0 | 1.01 | · | 2.73* | 9.0
O=C1CCCC(O)=C1C1C2=C(CCCC2=O)Oc2ccccc21 (configuration not stated) | 3.0% | 4.0 | 1.04 | i | 1.03 | 6.0
COc1cc2c(cc1OC)-c1cc(NC3CCCCCCC3)nc(=O)n1CC2 | 11.0% | 12.0 | 1.13 | i | 2.37* | 3.0
Cc1oc(-c2ccccc2F)nc1CSCC(=O)NCc1ccc2c(c1)OCO2 | 2.0% | 5.0 | 1.03 | i | 1.04 | 0.0
Nc1c(C(=O)Nc2ccc(F)cc2)sc2nc(-c3ccco3)ccc12 | 3.0% | 0.0 | 1.11 | · | 3.77* | 5.0
CCOC(=O)C(C)Sc1nc(-c2cccs2)ccc1C#N (configuration not stated) | 3.0% | 0.0 | 1.12 | · | 2.19* | 5.0
O=C(NCCN1CCCC1)c1ccc(CS(=O)(=O)c2c(Cl)cccc2Cl)o1 | 3.0% | 8.0 | 1.04 | i | 1.06 | 0.0
CCOc1ccc2[nH]c(=O)c(CN(Cc3ccccc3)C(=O)N3CCCC3)cc2c1 | 7.0% | 15.0 | 1.01 | i | 2.15* | 8.0
CN(C)S(=O)(=O)c1ccc(N2CCOCC2)nc1 | 8.0% | 8.0 | 1.04 | i | 1.14 | 6.0
Cc1ccc2cc(CCNC(=O)CC(C)C)c(=O)[nH]c2c1 | 8.0% | 8.0 | 1.09 | i | 1.22 | 6.0
O=c1c2cc3c(cc2[nH]c(=S)n1CCN1CCOCC1)OCO3 | 5.0% | 12.0 | 1.09 | i | 1.05 | 3.0
CC1CC(=O)C=C(O)C1C(=O)OC(C)(C)C (configuration not stated) | 5.0% | 8.0 | 1.05 | i | 1.09 | 6.0
COc1ccc(C2C3=C(CC(C)(C)CC3=O)Nc3n[nH]c(C)c32)cc1 (configuration not stated) | 2.0% | 0.0 | 1.15 | · | 2.29* | 4.0
Cn1cc(C(=O)c2ccc(Cl)cc2)cc1-c1nc2ccccc2n1C | 1.0% | 3.0 | 1.11 | i | 1.24 | 0.0
Cc1ccc2cccc(OCC(=O)NCc3ccco3)c2n1 | 3.0% | 9.0 | 0.99 | i | 1.05 | 0.0
CC1(C)CC(=O)C(C=NCCN2CCN(C(=O)c3ccccc3)CC2)=C(O)C1 | 4.0% | 0.0 | 1.04 | i | 1.08 | 11.0
CCN1CCN(C(c2cc3cc4c(cc3[nH]c2=O)OCO4)c2nnnn2C(C)(C)CC)CC1 (configuration not stated) | 8.0% | 6.0 | 1.06 | · | 4.01* | 10.0
O=c1oc2c(CN3CCOCC3)c(O)c(Cl)cc2c2c1CCC2 | 8.0% | 9.0 | 1.15 | · | 3.8* | 6.0
CN1CCn2c1nc(N1CCOCC1)nc2=O | 7.0% | 2.0 | 1.02 | i | 1.09 | 11.0
COc1ccc(Cc2nnc(NC(=O)c3ccco3)s2)cc1OC | 6.0% | 11.0 | 0.98 | i | 1.11 | 7.0
SMILES | NADH enzymes | PMK inhibit | A340 absorber | Spn DPM-DC inh | Fluor 339 460 | MK inhibit
COC(=O)c1ccc(C)c(NS(=O)(=O)c2ccc(OC)cc2)c1 | 6.0% | 16.0 | 1.01 | i | 1.05 | 3.0
CCc1cc(=O)oc2c(CN3CCN(C)CC3)c(O)c(Cl)cc12 | 1.0% | 3.0 | 1.03 | · | 2.47* | 0.0
Cc1ccc(-c2cc(-c3ccc4c(c3)OCO4)c(C#N)c(N)n2)o1 | 15.0% | 16.0 | 1.03 | · | 3.81* | 13.0
Cc1cccn2c(=O)c3cc(C(=O)N4CCc5ccccc5C4)n(C)c3nc12 | 8.0% | 10.0 | 1.06 | · | 5.02* | 5.0
COc1cccc(NC(=O)c2cn(C)c(=O)c3cc(OC)c(OC)cc23)c1 | 4.0% | 11.0 | 1.06 | i | 1.12 | 0.0
CC(=O)Nc1cccc(NC(=O)c2c(-c3ccccc3Cl)noc2C)c1 | 4.0% | 4.0 | 1.04 | i | 1.03 | 7.0
